# Data as given in PubChem BioAssay (EPA / NIEHS).
# “And” between values parts separate entries of the source, which are not always exact repeats. Equal entries are not always repeated. Inconclusive results are not listed. The source made the active and inactive calls. Rule for the calls, unless noted: active = hit-call score of the fitted dose curve at least 0.9, where 1 is the maximum; inactive = score below 0.9.
# Experiments:
# [1] = BSK_BT_PBMCCytotoxicity: PBMC Cytotoxicity Assessment in the BioMAP Diversity Plus: BT Assay (AID 2284225); conditions: primary human B cells with PBMC;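 note: PBMC viability measured by Alamar Blue dye reduction fluorescence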
# How it was run: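 Viability by Alamar Blue reduction (6 h, ex/em 546/580 nm) after 90 h culture of SEB/TSST-1-activated PBMC (20 ng/mL each) given compound 1 h before activation. DMSO served as baseline for curve fitting.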
# [2] = read-out: Secreted IgG (sIgG), gene 3500; assay: BSK_BT_sIgG: BioMAP Diversity Plus: BT Assay for Secreted IgG (sIgG) Biomarker Activity (AID 2284226); conditions: primary human B cells with PBMC
# How it was run: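 ELISA quantitation of secreted IgG from human B cells co-cultured with PBMC, sampled 24 h post-dosing. Values fitted relative to DMSO vehicle as baseline, positive fitting direction.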
# [3] = BSK_BT_Bcell_Proliferation: Viability Assessment in the BioMAP Diversity Plus: BT Assay for B cell Proliferation (AID 2284227); conditions: primary human B cells with PBMC
# How it was run: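 Human B cells co-cultured with PBMC were dosed with test chemicals and relative cell number was quantified by SRB staining at 72 h. Cells were fixed in 10% TCA, stained with 0.1% SRB and read at 560 nm. Activity was fitted in the positive direction against DMSO.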
# [4] = read-out: Interleukin 6 (IL6), IL6 (gene 3569); assay: BSK_BT_xIL6: BioMAP Diversity Plus: BT Assay for Interleukin 6 (IL6) Biomarker Activity (AID 2284228); conditions: primary human B cells with PBMC
# How it was run: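 B cells and peripheral blood mononuclear cells (human primary co-culture) were dosed with chemical, and after 24 h IL-6 released into the medium was measured by Luminex xMAP. Responses were analysed as gain of signal over DMSO control.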
# [5] = read-out: Tumor necrosis factor (Homo sapiens) (UniProt P01375); assay: BSK_BT_xTNFa: BioMAP Diversity Plus: BT Assay for Tumor necrosis factor alpha (TNF-alpha) Biomarker Activity (AID 2284230); conditions: primary human B cells with PBMC
# How it was run: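 B cells with PBMC in co-culture, dosed and sampled at 24 h; secreted TNF-alpha measured by Luminex xMAP bead assay. Activity fitted in the gain direction against DMSO as negative control and baseline.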
# [6] = read-out: Vascular cell adhesion molecule 1 (VCAM1), VCAM1 (gene 7412); assay: BSK_MyoF_VCAM1: BioMAP Diversity Plus: MyoF Assay for Vascular cell adhesion molecule 1 (VCAM1) Biomarker Activity (AID 2284231); conditions: primary human lung fibroblasts
# How it was run: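 ELISA read-out of VCAM-1 on human lung fibroblasts 24 h after chemical treatment, with positive-direction curve fitting relative to DMSO controls. Parallel cultures were stained with sulforhodamine B for total protein to flag overt cytotoxicity.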
# [7] = UKN4_HCS_LUHMES_cell_viability: Viability Assessment in the University of Konstanz (UKN) Leist Lab Neurite Outgrowth Assay in human LUHMES cells (UKN4) (AID 2284232)
# Method: UKN4_HCS_LUHMES is a cell-based, multiplexed-readout assay screening for neurite outgrowth and cell viability that uses LUHMES, a human central nervous system cell line, with measurements taken at […] after chemical dosing in a microplate: 96-well plate. UKN4, also referred to as NeuriTox, is an assay that uses LUHMES neuronal precursors as a model of dopaminergic neuronal differentiation. Following a 2-day differentiation period, cells are exposed to chemicals for 24 hr and neurite area is evaluated as a marker of neurite outgrowth using high-content imaging of cells stained with calcein AM. Cell viability is assessed using stain Hoechst H-33342.UKN4_HCS_LUHMES_cell_viability is an assay component measured from the UKN4_HCS_LHUMES assay. It is designed to make measurements of enzyme activity, a form of viability reporter, as detected with Fluorescence intensity signals by HCS Fluorescent Imaging.The assay endpoint UKN4_HCS_LUHMES_cell_viability was analyzed with bidirectional fitting relative to DMSO as the negative control and baseline of activity. Using a type of viability reporter, gain or loss-of-signal activity can be used to understand viability effects. To generalize the intended target to other relatable targets, this assay endpoint is annotated to the cell cycle intended target family, where the subfamily is viability.
# Proliferating LUHMES cells are seeded in proliferation medium for 24 hours. Day 0: Medium is changed from proliferation medium to differentiation medium. Day 2: Cell number reaches about 30-40 Mio per T175 flask. Cells are trypsinized and replated onto 96-well plates (30000 cells/well in 90 ul) in differentiation medium without cAMP and GDNF. At about 30 min - 2 hours after seeding, when cells have attached, the compounds are added (10 ul of each dilution; total volume 100 ul). Day 3: 23.5 h after toxicant treatment, cells are live-stained with H-33342 and calcein-AM and incubated for 30 min. After 24 h of treatment (including staining), the cells are imaged using a high-content microscope (Cellomics).
# [8] = UKN2_HCS_IMR90_cell_viability: Viability Assessment in the University of Konstanz (UKN) Leist Lab Neural Crest Cell Migration Assay in human induced IMR90 Pluripotent Stem Cells (UKN2) (AID 2284233);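 note: cells exposed to compound for 24 h after a 24 h migration phase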
# Method: UKN2_HCS_IMR90 is a cell-based, multiplexed-readout assay screening for neural crest cell migration and cell viability that uses IMR90 (neural crest cells differentiated from iPSC), a human embryo cell line, with measurements taken at […] after chemical dosing in a microplate: 96-well plate. UKN2, also known as cMINC, is an assay that uses IMR90 cells (neural crest cells differentiated from iPSC) as a model of neural crest cell migration. 24 hr after cell seeding, cell migration was initiated and proceeded for 24 hr. Then, chemical was applied, and after 24 hr of exposure migration and viability were assessed using high-content imaging of cells stained with calcein-AM and Hoechst H-33342.UKN2_HCS_IMR90_cell_viability is an assay component measured from the UKN2_HCS_IMR90 assay. It is designed to make measurements of enzyme activity, a form of viability reporter, as detected with Fluorescence intensity signals by HCS Fluorescent Imaging.The assay endpoint UKN2_HCS_IMR90_cell_viability was analyzed with bidirectional fitting relative to DMSO as the negative control and baseline of activity. Using a type of viability reporter, gain or loss-of-signal activity can be used to understand viability effects. To generalize the intended target to other relatable targets, this assay endpoint is annotated to the cell cycle intended target family, where the subfamily is viability.
# The wells are coated with PLO/laminin/fibronectin. Then, silicone stoppers are placed into the wells of a 96-well plate. Cells are seeded around the stoppers and allowed to attach for 24 hours. Day 0: The silicone stoppers are removed and the medium is replaced with pre-warmed, fresh N2-S medium containing the cytokines EGF and FGF. Cells are allowed to migrate into the cell free area. Day 1: 25 ul of the 5x concentrated toxicants are added to the wells. The cells plus toxicants are incubated for 24 h. Day 2: Cells are stained with calcein-AM and Hoechst (H-33342) for 30 min before imaging with a high content imaging microscope. Quantification of migration and viability is done by high content imaging analysis.
# [9] = CCTE_Mundy_HCI_Cortical_NOG_NeuronCount: CCTE's Neurite Outgrowth Assay in rat cortical cells for Neuron Count, Mundy Lab (AID 2284236; active = hit-call score of the fitted dose curve at least 0.9, where 1 is the maximum;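 note: neurons counted by imaging betaIII-tubulin and Hoechst stained cortical cells; cells exposed to compound for about 48 hours before fixation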)
# How it was run: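 Read-out: neuron number by high-content imaging of betaIII-tubulin (Alexa Fluor-488) and Hoechst-labelled rat primary cortical cells.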
# Tumor necrosis factor (Homo sapiens), sequence (P01375 whole entry, looked up): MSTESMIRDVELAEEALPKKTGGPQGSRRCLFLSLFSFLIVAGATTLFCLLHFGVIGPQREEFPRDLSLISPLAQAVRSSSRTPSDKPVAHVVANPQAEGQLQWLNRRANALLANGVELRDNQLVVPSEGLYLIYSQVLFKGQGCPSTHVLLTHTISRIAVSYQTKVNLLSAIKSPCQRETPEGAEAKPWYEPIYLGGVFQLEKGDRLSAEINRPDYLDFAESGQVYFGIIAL
smiles,measurement,setting,value
CC(C)(COCC1CO1)COCC1CO1 (stereo unspecified),outcome,[1],inactive
same,AC50,[2],16 µM (active)
same,AC50,[3],20 µM (active)
same,outcome,[4],inactive
same,outcome,[5],inactive
same,outcome,[6],inactive
C[C@]12CC[C@@H](O)C[C@@H]1CC[C@@H]1[C@@H]2CC[C@]2(C)C(=O)CC[C@@H]12,outcome,[1],inactive
same,AC50,[2],20 µM (active)
same,outcome,[3],inactive
same,outcome,[4],inactive
same,outcome,[5],inactive
same,outcome,[6],inactive
Cc1ccc2nc3sc(=O)sc3nc2c1,outcome,[1],inactive
same,AC50,[2],5 µM (active)
same,AC50,[3],5 µM (active)
same,outcome,[4],inactive
same,outcome,[5],inactive
same,AC50,[6],7.88 µM (active)
CCN(CC)C(=O)C(Cl)=C(C)OP(=O)(OC)OC,outcome,[1],inactive
same,outcome,[2],inactive
same,outcome,[3],inactive
same,outcome,[4],inactive
same,outcome,[5],inactive
same,outcome,[6],inactive
CNC(=O)CSP(=O)(OC)OC,outcome,[7],inactive
same,outcome,[8],inactive
same,outcome,[9],inactive
Nc1ccc(N)cc1,outcome,[1],inactive
same,outcome,[2],inactive
same,outcome,[3],inactive
same,outcome,[4],inactive
same,outcome,[5],inactive
same,outcome,[6],inactive
CCOCn1c(-c2ccc(Cl)cc2)c(C#N)c(Br)c1C(F)(F)F,AC50,[8],15.1 µM (active)
same,AC50,[9],58 µM (active)
Cc1cc(Cl)ccc1N,outcome,[1],inactive
same,outcome,[2],inactive
same,outcome,[3],inactive
same,outcome,[4],inactive
same,outcome,[5],inactive
same,outcome,[6],inactive
Oc1cccc(-c2ccccc2)c1,outcome,[1],inactive
same,outcome,[2],inactive
same,outcome,[3],inactive
same,outcome,[4],inactive
same,outcome,[5],inactive
same,AC50,[6],32.3 µM (active)
CCOC(=O)CC(=O)CCl,AC50,[1],19 µM (active)
same,AC50,[2],4.86 µM (active)
same,AC50,[3],16.9 µM (active)
same,AC50,[4],11.8 µM (active)
same,AC50,[5],23.4 µM (active)
same,outcome,[6],inactive
Nc1c(Oc2ccccc2)cc(O)c2c1C(=O)c1ccccc1C2=O,outcome,[1],inactive
same,outcome,[2],inactive
same,outcome,[3],inactive
same,outcome,[4],inactive
same,outcome,[5],inactive
same,outcome,[6],inactive
CCOP(=S)(OCC)OP(=S)(OCC)OCC,outcome,[1],inactive
same,outcome,[2],inactive
same,outcome,[3],inactive
same,outcome,[4],inactive
same,outcome,[5],inactive
same,outcome,[6],inactive
Cc1cc(C(F)(C(F)(F)F)C(F)(F)F)ccc1NC(=O)c1cccc(I)c1C(=O)NC(C)(C)CS(C)(=O)=O,outcome,[7],inactive
same,outcome,[9],inactive
O=S(=O)(C(Cl)(Cl)Cl)C(Cl)(Cl)Cl,AC50,[1],3.65 µM (active)
same,AC50,[2],2.2 µM (active)
same,AC50,[3],2.48 µM (active)
same,AC50,[4],3.85 µM (active)
same,AC50,[5],4.36 µM (active)
same,AC50,[6],3.12 µM (active)
Cc1cccc(OP(=O)(Oc2cccc(C)c2)Oc2cccc(C)c2)c1,outcome,[1],inactive
same,outcome,[2],inactive
same,outcome,[3],inactive
same,outcome,[4],inactive
same,outcome,[5],inactive
same,outcome,[6],inactive
OC(Cc1ccccc1Cl)(Cn1cncn1)C1(Cl)CC1 (stereo unspecified),outcome,[1],inactive
same,AC50,[2],20 µM (active)
same,outcome,[3],inactive
same,outcome,[4],inactive
same,outcome,[5],inactive
same,outcome,[6],inactive
O=c1oc2ccccc2c(O)c1C(CC(O)c1ccc(-c2ccc(Br)cc2)cc1)c1ccccc1 (stereo unspecified),outcome,[1],inactive
same,AC50,[2],20.8 µM (active)
same,outcome,[3],inactive
same,outcome,[4],inactive
same,outcome,[5],inactive
same,AC50,[6],6.21 µM (active)
O=S(=O)(c1ccc(Cl)cc1)c1cc(Cl)c(Cl)cc1Cl,outcome,[1],inactive
same,AC50,[2],20 µM (active)
same,AC50,[3],30.1 µM (active)
same,outcome,[4],inactive
same,outcome,[5],inactive
same,outcome,[6],inactive
CS(=O)(=O)c1ccc(C(=O)C2C(=O)CCCC2=O)c(Cl)c1COCC(F)(F)F,outcome,[9],inactive
O=C(O)COc1cc(Cl)c(Cl)cc1Cl,outcome,[1],inactive
same,outcome,[2],inactive
same,outcome,[3],inactive
same,outcome,[4],inactive
same,outcome,[5],inactive
same,outcome,[6],inactive
CCCCN(CCCC)C(=S)[S-].CCCCN(CCCC)C(=S)[S-].[Ni+2],outcome,[1],inactive
same,AC50,[2],2.66 µM (active)
same,outcome,[3],inactive
same,outcome,[4],inactive
same,outcome,[5],inactive
same,outcome,[6],inactive
CCCCCCCCCCCCN(C)C,outcome,[1],inactive
same,outcome,[2],inactive
same,outcome,[3],inactive
same,outcome,[4],inactive
same,outcome,[5],inactive
same,outcome,[6],inactive
CC1(C)[C@H](C(=O)O[C@H](C#N)c2cccc(Oc3ccccc3)c2)[C@@H]1/C=C(\Cl)C(F)(F)F,outcome,[1],inactive
same,AC50,[2],25.1 µM (active) and 28.9 µM (active)
same,outcome,[3],inactive
same,AC50,[4],17.1 µM (active) and 8.49 µM (active)
same,outcome,[5],inactive
same,outcome,[6],inactive
same,outcome,[9],inactive
O=[N+]([O-])c1ccc(Nc2ccccc2)cc1,outcome,[1],inactive
same,AC50,[2],12.9 µM (active)
same,outcome,[3],inactive
same,outcome,[4],inactive
same,outcome,[5],inactive
same,outcome,[6],inactive
NC(=O)c1ccc(N)nc1,outcome,[9],inactive
O=S1OC[C@@H]2[C@H](CO1)[C@]1(Cl)C(Cl)=C(Cl)[C@@]2(Cl)C1(Cl)Cl (stereo partly specified),AC50,[7],27 µM (active)
same,outcome,[8],inactive
OC(Cc1ccccc1Cl)(Cn1[nH]cnc1=S)C1(Cl)CC1 (stereo unspecified),outcome,[1],inactive
same,AC50,[2],23.8 µM (active)
same,outcome,[3],inactive
same,outcome,[4],inactive
same,outcome,[5],inactive
same,AC50,[6],30.1 µM (active)
same,AC50,[8],63.1 µM (active)
same,outcome,[9],inactive
CCOC(=O)CCN(SN(C)C(=O)Oc1cccc2c1OC(C)(C)C2)C(C)C,AC50,[1],25.9 µM (active)
same,AC50,[2],27.5 µM (active)
same,AC50,[3],28.9 µM (active)
same,AC50,[4],33.4 µM (active)
same,AC50,[5],36.7 µM (active)
same,AC50,[6],33.1 µM (active)
Oc1ccc(Cc2ccc(O)cc2)cc1,outcome,[1],inactive
same,outcome,[2],inactive
same,outcome,[3],inactive
same,outcome,[4],inactive
same,outcome,[5],inactive
same,outcome,[6],inactive
Cc1ccccc1OP(=O)(Oc1ccccc1C)Oc1ccccc1C,outcome,[1],inactive
same,AC50,[2],13.9 µM (active)
same,AC50,[3],34.4 µM (active)
same,AC50,[4],20 µM (active)
same,AC50,[5],31 µM (active)
same,AC50,[6],11.4 µM (active)
same,AC50,[8],8.46 µM (active)
same,AC50,[9],24.1 µM (active)
CC(C)(C)c1cc([N+](=O)[O-])cc(C(C)(C)C)c1O,AC50,[1],26.2 µM (active)
same,AC50,[2],2.8 µM (active)
same,AC50,[3],13.3 µM (active)
same,outcome,[4],inactive
same,AC50,[5],14.8 µM (active)
same,outcome,[6],inactive
